Laboratory results reported in PubChem BioAssay.
Active and inactive are the calls of the source.

Assay: plasmodial surface anion channel blockers, osmotic lysis – cell-based, P. falciparum Indochina, OD700, 1 h, primary screen (AID 1154)
Conditions: P. falciparum Indochina infected RBC osmotic lysis, higher = more signal, called active from +8 up or from −8 down

z-score, active:
NC(=O)[C@@]1(Cc2ccccc2)COC(c2ccc(OCCCO)cc2)=N1 17.5
N#Cc1ccc(NN2C(C(O)c3ccc(Br)cc3)C=CC3C(=O)N(c4ccccc4)C(=O)C32)cc1 (stereo not drawn) 14.8
[N-]=[N+]=Nc1ccccc1C[C@]1(C(=O)NCC(O)CO)COC(c2ccc(OCCCO)cc2)=N1 (stereo partly drawn) 22.8
C=CC[C@]1(C(=O)N2CCCCC2)N=C(c2ccc(OCCCO)cc2)O[C@H]1c1ccccc1CN=[N+]=[N-] 23.1
O=C(c1ccccc1)N1C(=O)[C@]2(Cc3ccccc31)N=C(c1ccc(OCCCO)cc1)O[C@@H]2c1ccccc1 21.9

z-score, inactive:
CC(c1ccccc1)C(O)C1C=CC2C(=O)N(C)C(=O)C2N1Nc1ccccc1 (stereo not drawn) 0.627
Cc1ccc(N2C(=O)c3ccccc3[C@@H](C(=O)NCCCN(C)C)[C@@H]2c2ccc(CO)cc2)nc1 1.06
CCCCC(CC)C(O)C1C=CC2C(=O)N(C)C(=O)C2N1Nc1ccccc1 (stereo not drawn) 0.755
C=CCNC(=O)[C@@H]1[C@H]2C(=O)O[C@H](c3ccccc3)[C@H](c3ccccc3)N2[C@H](c2ccc(O)cc2)[C@@]12C(=O)N(C(=O)OCCOC)c1ccc(C#CC3=CCCCC3)cc12 1.78
NCCCCCCNC(=O)[C@@H]1C[C@@H]2C(=O)N[C@@H](CCCCN)C(=O)N2[C@@H]1c1ccc(O)cc1 1.11
Cc1ccc(C(C)CC(O)C2C=CC3C(=O)N(c4ccccc4)C(=O)C3N2Nc2ccccc2)o1 (stereo not drawn) 4.07
COCCOC(=O)N1C(=O)[C@@]2(c3cc(C#CC4(O)CCCCCC4)ccc31)[C@H](C(=O)N1CCc3cc(OC)c(OC)cc3C1)[C@H]1C(=O)O[C@H](c3ccccc3)[C@H](c3ccccc3)N1[C@@H]2c1ccc(OCCO)cc1 7.39
COC(=O)[C@@]1(Cc2ccc(OC)cc2)[C@H]2c3cc(C(=O)N(C)C)n(Cc4ccc(OC(F)(F)F)cc4)c3C[C@H]2CN1C(=O)c1ccccc1 0.404
CCCCCN1CC=CC23O[C@@H]4C=CCCOC(=O)C4[C@H]2C(=O)N(CCCCCCO)[C@@H]3C1=O (stereo partly drawn) 1.07
COCCOC(=O)N1C(=O)[C@@]2(c3cc(C#CC4=CCCCC4)ccc31)[C@H](c1ccccc1OCCO)N1[C@H](c3ccccc3)[C@H](c3ccccc3)OC(=O)[C@H]1[C@@H]2C(=O)N1CCN(c2ncccn2)CC1 1.04
CCOC(=O)C[C@H]1[C@H](OC(=O)c2ccccc2-c2ccccc2)[C@@H](NC(=O)c2ccc3ccccc3c2)c2cc(OCCCO)ccc2N1C(=O)c1ccccc1 1.05
O=C1NC(=O)C2C1C=CC(C(O)c1ccco1)N2Nc1ccc(Cl)cc1Cl (stereo not drawn) 5.52
C=CCOC(=O)[C@@]1(Cc2ccccc2)C[C@H]2CO[C@H](c3ccc(OC)cc3)N2C1=O 1.36
COCCCNC(=O)[C@@H]1c2ccccc2C(=O)N(C(C)C)[C@H]1c1ccc(CO)cc1 0.178
COC(=O)C1=CC(CCCO)=CC(c2cccs2)N(Cc2cccc(OC(F)(F)F)c2)C=C1C(=O)OC (stereo not drawn) 4.92
COc1cccc(C)c1NC(=O)O[C@H]1[C@H](OC(=O)Nc2ccc3c(c2)OCO3)[C@@H](OC(=O)Nc2ccc3c(c2)OCO3)[C@@H](OC)O[C@@H]1CO 5.81
CCCCCCCCCCC(O)C1C=CC2C(=O)N(c3ccccc3)C(=O)C2N1Nc1ccc(C#N)cc1 (stereo not drawn) 6.7
Cc1ccc(F)cc1S(=O)(=O)N[C@@H]1CCN(Cc2ccc(Br)cc2)C1 2.63
COCC(=C=CC[C@H](O)c1ccc(CO)o1)CCO 0.811
C[N+](C)(C)CCCCCCNC(=O)[C@@H]1C[C@@H]2C(=O)N3CCC[C@H]3C(=O)N2[C@@H]1c1ccc(O)cc1 1.55
C=CCC(OC(C)=O)[C@@H]1[C@@H](N(Cc2ccc(-c3ccccc3)cc2)C(=O)c2ccc(-c3ccccc3)cc2)c2cc(OCCCO)ccc2N1C(=O)c1ccc2ccccc2c1 (stereo partly drawn) 0.225
CCOC(=O)C1=C[C@@H](C(C)(C)C)N(S(=O)(=O)c2ccc(C)cc2)[C@H]1c1cccc2ccccc12 0.564
O=C1CS(=O)(=O)C(c2cccc([N+](=O)[O-])c2)N1c1ccccc1 (stereo not drawn) -0.625
